This is an account of results in PubChem BioAssay.

Values joined by “and” are separate entries in the source; they are usually repeats but may differ in a detail not shown here. Equal entries are not always repeated. For some assays here: Measured potencies and affinities stand elsewhere. Active and inactive are the calls of the source. Unless noted, no rule for the calls is given here.

One may read the viability as a read-out of living cells in per cent, often relative to untreated cells. As a reminder, the inhibition is the drop in the measured response relative to a control, in per cent.

Test [1] can be described thus: liver-stage malaria parasite growth inhibition, primary screen, cell-based, HepG2, luciferase luminescence, HepG2 viability (AID 624349; in the data active = parasite load remaining mostly below about 12%, no sharp cut-off; inactive = mostly above about 10%;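 also: 100% = mean of DMSO negative control wells on the same plate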). The following applies: P. berghei liver stage in HepG2, luciferase luminescence, concentration not given here; parasite load remaining: stronger effect = lower value; viability: measured here: HepG2 viability without parasites.
Test [2] deals with Hepatitis C virus NS3 helicase. Kind of test: HCV NS3 helicase inhibitors, primary screen, biochemical, fluorescence polarization, LOPAC1280 library (AID 687035; in the data active = inhibition above about 37%). The following applies: Purified HCV NS3 helicase, Cy5-dT15 ssDNA binding fluorescence polarization; stronger effect = higher value; concentration not given here. In general terms: Polarisation of emitted light reports the rotation of a fluorescent probe.

A short description of test [3]: Cy5 fluorescence quenching or enhancement artefacts, artefact control for HCV NS3 helicase inhibitor project, biochemical, LOPAC1280 (AID 687037). Particulars: Cy5-DNA-NS3h complex fluorescence interference counterscreen. (In general: Counterscreens check selectivity or assay interference.)
Test [4] can be described thus: stimulators of nuclear beta-catenin in C2C12, primary screen, imaging, WNT3A-conditioned medium, mouse C2C12, NPC library (AID 1117326; in the data active = nuclear beta-catenin stimulation mostly above about 4.2%, no sharp cut-off; inactive = mostly below about 10%). The following applies: stronger effect = higher value.
Test [5] is described as follows: stimulators of insulin release from INS-1E, primary screen, cell-based, 5 mM glucose, NPC library (AID 1117329;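 active = compound raises insulin release from rat beta cells at 5 mM glucose, no numeric limit stated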). Particulars: rat INS-1E insulin secretion, at 10 µM, stronger effect = higher value.
Test [6] in a line: growth inhibition of GSK3B-pretreated HCT116 cells – cell-based, CellTiter-Glo, 0.2 to 20 µM (AID 1117336;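 active = compounds lowering colon cancer cell viability after pretreatment blocking the GSK3B kinase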). Particulars: HCT116 viability after GSK3B inhibitor, at 20 µM, stronger effect = higher value. (In ATP-based viability assays light output follows the ATP content of the culture.)
Test [7] in a line: inhibition of endothelial tube formation, primary screen, imaging, VEGF stimulated, CD31 staining, tube area, NPC library (AID 1117340;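 active = compound that reduces growth-factor-driven endothelial tube area in a mixed cell culture, no cutoff stated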). The following applies: VEGF-stimulated ADSC/ECFC co-culture, at 10 µM, stronger effect = higher value.
A short description of test [8]: glucagon-like peptide 1 release enhancers, primary assay, NCI-H716 cell line, NPC library (AID 1117341;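 active = compound raises GLP1 secretion from the human gut endocrine cells, with no numeric limit stated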). The following applies: NCI-H716 cells, at 10 µM, stronger effect = higher value.
Test [9] in a line: HCT116 colon cancer cell growth inhibition, primary screen, CellTiter-Glo luminescence, NPC library (AID 1117342;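 active = compounds that lower survival of HCT116 colon cancer cells in the luminescence readout, no numeric limit stated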). The following applies: at 20 µM (top of the series).
The nature of test [10]: CellTiter-Glo luminescent readout of SW480 viability loss, NPC library primary (AID 1117343;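 active = compounds that lower viability of the colon cancer cells in the luminescence readout, with no numeric limit stated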). The following applies: CellTiter-Glo luminescence; at 20 µM (top of the series).
Test [11] is described as follows: decreased DLD-1 cellular survival, CellTiter-Glo luminescent readout, NPC compound collection, primary HTS (AID 1117346;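 active = compounds that lower survival of DLD-1 colon cancer cells in the luminescence readout, no cutoff given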). The following applies: DLD-1 viability, CellTiter-Glo luminescence; at 20 µM (top of the series).
The nature of test [12]: Cy5 fluorescence interference with SSB-bound oligo, artefact control for HCV NS3 helicase inhibitor project, biochemical, NIH Clinical Collection, E. coli SSB (AID 743268).
Test [13] relates to Hepatitis C virus NS3 helicase. Kind of test: HCV NS3 helicase inhibitors, primary screen, biochemical, fluorescence polarization, NIH Clinical Collection (AID 743270). The following applies: NS3 helicase binding to Cy5-dT15 DNA, stronger effect = higher value, concentration not given here.
Test [14] has as its target Single-stranded DNA-binding protein (Escherichia coli (strain K12)) (UniProt P0AGE0). Kind of test: E. coli SSB displacement from DNA, counter-screen for HCV NS3 helicase inhibitor project, biochemical, fluorescence polarization, NIH Clinical Collection (AID 743271; in the data active = inhibition above about 28%). The following applies: stronger effect = higher value, concentration not given here.
The nature of test [15]: fluorescence interference in NS3h assay format, artefact control for HCV NS3 helicase inhibitor project, biochemical, NIH Clinical Collection (AID 743272).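 Also: HCV NS3 helicase with a Cy5 labelled single stranded DNA probe.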 The following applies: fluorescence interference counterscreen, stronger effect = lower value.
Test [16] deals with Calcium-dependent protein kinase 1 (Plasmodium falciparum (isolate 3D7)) (UniProt P62344). Briefly: PfCDPK1 kinase inhibitors, biochemical, TCAMS library (AID 1159585; cut-off not given, nearly all actives have IC50 up to about 0.98 µM;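 also: inhibitors leave more ATP so luminescence rises with inhibition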). Particulars: recombinant PfCDPK1, Kinase-Glo ATP depletion luminescence.
Test [17] deals with Plasmodium falciparum protein kinase 6 (PK6, PF3D7_1337100) (UniProt Q8IDW1). Briefly: PfPK6 kinase inhibitors, biochemical, TCAMS library (AID 1159586). Particulars: recombinant PfPK6, Kinase-Glo ATP depletion luminescence.
Test [18] deals with Neuropilin-2 / VEGF-C interaction (human). Kind of test: inhibitors of NRP2–VEGF-C binding, biochemical, microplate binding format, z-score (AID 743281). Particulars: microplate NRP2/VEGF-C binding assay; stronger effect = lower value.

Sequence of Calcium-dependent protein kinase 1 (Plasmodium falciparum (isolate 3D7)) (P62344 whole entry, looked up): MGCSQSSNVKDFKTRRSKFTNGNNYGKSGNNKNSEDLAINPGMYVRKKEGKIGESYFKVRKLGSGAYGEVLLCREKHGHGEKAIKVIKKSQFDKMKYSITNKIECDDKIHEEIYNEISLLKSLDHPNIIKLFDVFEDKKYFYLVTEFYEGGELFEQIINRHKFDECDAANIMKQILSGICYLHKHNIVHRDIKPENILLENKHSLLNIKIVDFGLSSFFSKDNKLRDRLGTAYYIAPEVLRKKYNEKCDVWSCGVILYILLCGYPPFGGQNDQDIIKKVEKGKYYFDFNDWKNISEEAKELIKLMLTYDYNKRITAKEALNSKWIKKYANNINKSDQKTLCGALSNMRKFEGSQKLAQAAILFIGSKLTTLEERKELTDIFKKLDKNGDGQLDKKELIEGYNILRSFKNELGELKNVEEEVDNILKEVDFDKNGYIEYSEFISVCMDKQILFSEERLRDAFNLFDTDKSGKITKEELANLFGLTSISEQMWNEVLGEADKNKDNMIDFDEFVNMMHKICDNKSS
Sequence of Plasmodium falciparum protein kinase 6 (PK6, PF3D7_1337100) (Q8IDW1 1-305): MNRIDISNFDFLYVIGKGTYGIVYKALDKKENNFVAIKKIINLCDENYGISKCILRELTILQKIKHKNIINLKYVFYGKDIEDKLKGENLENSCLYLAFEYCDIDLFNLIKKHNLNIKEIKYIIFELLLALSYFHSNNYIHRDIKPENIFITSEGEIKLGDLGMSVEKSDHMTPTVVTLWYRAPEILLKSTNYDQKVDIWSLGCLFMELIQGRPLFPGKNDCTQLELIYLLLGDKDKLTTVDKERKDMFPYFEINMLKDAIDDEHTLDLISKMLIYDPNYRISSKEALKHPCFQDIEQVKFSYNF

In the case of `Cc1cn[nH]c1`, the parasite load remaining in test [1] was 51% (inactive). Moreover, the viability in test [1] was found to be 102%. In addition, in test [2], the inhibition is -3% (inactive). In addition, in [3], the fluorescence ratio (interference) was 0.9 (inactive). For the same compound, the nuclear beta-catenin stimulation is -2.1% (inactive) in test [4] (at 10 µM) and -2% in [4] (stimulation, at 2 µM). In test [5], the insulin secretion stimulation is 0.4% (inactive). For the same compound, the viability decrease in [6] is 20.3% (inactive). Besides, the tube area decrease in [7] is 4.6% (inactive). The GLP1 secretion stimulation in test [8] is 1.6% (inactive). In [9], the inhibition of viability was 0.47% (inactive). For the same compound, the viability decrease (inhibition) is 19.8% (inactive) in test [10] and 2% (inactive) in test [11].
As to `O=C(O)CN1C(=O)c2cccc3cccc(c23)C1=O`, the parasite load remaining in test [1] was 30.8% (inactive). In test [1], the viability came out at 96.3%. Moreover, the nuclear beta-catenin stimulation in [4] (at 10 µM) is -0.2% (inactive); in test [4] (stimulation, at 2 µM) it was 0.9%. Further, the insulin secretion stimulation in [5] was -1.8% (inactive). In addition, the viability decrease in test [6] is -2.7% (inactive). In test [7], the tube area decrease was -6.3% (inactive). Moreover, in test [8], the GLP1 secretion stimulation is 1.6% (inactive). In addition, in test [9], the inhibition of viability was -17.1% (inactive). For the same compound, the viability decrease (inhibition) in [10] is 22.8% (inactive); in test [11] it was 2.05% (inactive).
Take `Nc1nc2c(ncn2COC(CO)CO)c(=O)[nH]1`: in test [1], the parasite load remaining is 53.7% (inactive) and 86.2% (inactive) and 12.5% (inactive). The viability in test [1] is 114% and 95.7% and 65%. Moreover, the inhibition is -2% (inactive) in test [2], -3.18% (inactive) in [13] and -2.76% (inactive) in test [14]. The fluorescence ratio (interference) in [3] is 1 (inactive). Besides, the fluorescence ratio was 1.03 (inactive) in test [12] and 1.02 (inactive) in test [15]. The nuclear beta-catenin stimulation in test [4] (at 10 µM) is 1.2% (inactive); in test [4] (stimulation, at 2 µM), 1.2%. Further, in [5], the insulin secretion stimulation was 0% (inactive). Also, the viability decrease in test [6] is -10.4% (inactive). Moreover, the tube area decrease in test [7] is -6.4% (inactive). The GLP1 secretion stimulation in [8] was -2% (inactive). Also, the inhibition of viability in test [9] is 4.7% (inactive). For the same compound, the viability decrease (inhibition) in test [10] is -10.2% (inactive); in test [11], -8.6% (inactive).
As to `Cc1cnc(C(=O)O)c[n+]1[O-]`, the parasite load remaining in [1] is 22.9% (inactive). Also, in test [1], the viability worked out at 79.5%. Also, the nuclear beta-catenin stimulation in test [4] (at 10 µM) is 2.4% (inactive); in test [4] (stimulation, at 2 µM), 1.1%. Further, the insulin secretion stimulation in test [5] is 3.6% (inactive). Besides, the viability decrease in test [6] was -16.5% (inactive). The tube area decrease in test [7] is 9.6% (inactive). For the same compound, in [8], the GLP1 secretion stimulation was -4.7% (inactive). In addition, in test [9], the inhibition of viability is 3% (inactive). The viability decrease (inhibition) in test [10] is 14.8% (inactive); in test [11], -0.8% (inactive).
In the case of `CCN(CC)Cc1cc(Nc2ccnc3cc(Cl)ccc23)ccc1O`, the parasite load remaining in test [1] was 2.94% (inactive) and 43.6% (inactive). Further, the viability in [1] is 35.5% and 83.9%. Also, the nuclear beta-catenin stimulation in [4] (at 10 µM) is 0.5% (inactive); in test [4] (stimulation, at 2 µM), -1.5%. In addition, in test [5], the insulin secretion stimulation was 9.6% (inactive). Moreover, in test [6], the viability decrease was 82% (active). In [7], the tube area decrease is 39.9% (inactive). Also, the GLP1 secretion stimulation in test [8] was -1.3% (inactive). In test [9], the inhibition of viability is 83.2% (active). The viability decrease (inhibition) in [10] was 87.3% (active); in [11], 44.8% (inactive). Further, the outcome in test [16] and in test [17] was inactive.
Regarding `CCN1CCCC1CNC(=O)c1cc(S(=O)(=O)CC)c(N)cc1OC` (stereo not drawn), the parasite load remaining in [1] is 79.8% (inactive). Also, in test [1], the viability turned out to be 68.8%. The inhibition in [2] was -3% (inactive); in test [13], 0.4% (inactive); in test [14], -4.72% (inactive). In addition, in test [3], the fluorescence ratio (interference) was 0.9 (inactive). The fluorescence ratio in [12] was 1.05 (inactive); in test [15], 1.01 (inactive). Also, the z-score in test [18] is -0.283 (inactive). In addition, the nuclear beta-catenin stimulation was -0.8% (inactive) in [4] (at 10 µM) and -0.8% in test [4] (stimulation, at 2 µM). The insulin secretion stimulation in test [5] was 0% (inactive). Also, the viability decrease in test [6] is -1.8% (inactive). Besides, the tube area decrease in test [7] is -11.8% (inactive). In test [8], the GLP1 secretion stimulation is -4.7% (inactive). Further, the inhibition of viability in test [9] was -1.4% (inactive). The viability decrease (inhibition) in [10] was 1.7% (inactive); in test [11], -1.4% (inactive).
